POLK inh: inhibitors of human DNA polymerase kappa. Potency, µM (series often up to 107 µM), for inactives: top-dose activity, negative = inhibition, most hits filed as inhibitors. Q9UBT6. AID 588579. purified Pol kappa, fluorescent DNA synthesis assay, 10 min. 400,000 compounds, 0.53% hits; further: on the % scale 0 is the no-effect control and ±100 the full control effect
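First, compounds were pin-transferred onto 10 nM Pol kappa. After 15 min at room temperature, substrate was added to 50 nM final. Fluorescence was then measured kinetically at 0 and 10 min.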
TDP1 block: TDP1 (human) enzyme inhibition; Q9NUW8; recombinant TDP1, AlphaScreen DNA substrate cleavage; Potency, µM (doses to about 130 µM), inactives show top-dose activity change, negative = inhibition, most hits filed as inhibitors; 350,000 compounds, 0.28% hits; further: on the % scale 0 is the no-effect control and ±100 the full control effect; nearly all actives have a fitted effect of over 40% in size
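E. coli-derived human Tdp1, 1 nM final. Cpd preinc 15 min RT; substrate 15 nM final, 5 min RT; AS bead mix 10 ug/ml final, 10 min RT. Signal loss = tyrosine-FITC cleavage. No-enzyme wells = max signal.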
FEN1 inhibitor: inhibitors of human flap endonuclease 1; P39748; Recombinant FEN1 flap cleavage, fluorescence, 15 min; Potency, µM (series often up to 114 µM), without a hit: top-dose activity change, negative = inhibition, actives largely listed as inhibitors; 390,000 compounds, 0.35% hits; further: on the % scale 0 is the no-effect control and ±100 the full control effect; nearly all actives have a fitted effect of over 65% in size
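Nuclease activity of 10 nM FEN1 was measured after 15 min of room-temperature exposure to titrated compounds, by adding 50 nM flap substrate and reading plates at 0 and 15 min.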
Pol beta inh: DNA polymerase beta (human) inhibition | P06746 | Pol beta primer extension/strand displacement, fluorescence kinetic | Potency, µM (titrated, usually from 114 µM), for the others: at the top dose activity change, negative = inhibition, actives largely listed as inhibitors | 340,000 compounds, 1.3% hits | AID 485314; further: on the % scale 0 is the no-effect control and ±100 the full control effect
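Pol beta (10 nM) was preincubated with compound for 15 min at room temperature. The reaction was then started with 50 nM substrate and read immediately and after a further 10 min at room temperature.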
POLH inh: inhibitors of human DNA polymerase eta; Q9Y253; recombinant Pol eta, fluorescent DNA replication assay; Potency, µM (top dose mostly 114 µM), for the others: at the highest dose activity change, negative = inhibition, hits mostly inhibitors; 390,000 compounds, 1.2% hits; further: on the % scale 0 is the no-effect control and ±100 the full control effect
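Fluorescent replication assay: 50 nM final substrate added after a 15 min room-temperature compound preincubation with 10 nM enzyme. Signal taken at 0 min and again at 10 min.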
POLI inh: blocks human DNA polymerase iota activity; Pol iota fluorescent replication assay, 10 min; Q9UNA4; Potency, µM (titrated, usually from 115 µM), for the others: top-dose activity, negative = inhibition, hits mostly inhibitors; 390,000 compounds, 1% hits
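Fluorescent replication assay read twice, at 0 min and 10 min after adding 50 nM (final) substrate. Enzyme (10 nM) and compounds were first incubated 15 min at room temperature; enzyme-free buffer wells were negative controls.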
PGK validate: validation of Trypanosoma brucei phosphoglycerate kinase inhibitors; shares compounds with POLK inh; TbPGK coupled GAPDH assay, Kinase-Glo luminescence; Potency, µM (highest dose often 57.5 µM), without a hit: top-dose activity change, negative = inhibition, usual class: inhibitors; 500 compounds, 79% hits; AID 686980; further: on the % scale 0 is the no-effect control and ±100 the full control effect; nearly all actives have a fitted effect of over 65% in size
Pol iota confirm: Human Pol iota inhibitor confirmatory assay; shares compounds with POLK inh; Pol iota primer extension, TAMRA/BHQ fluorescence; Potency, µM, most hits filed as inhibitors; 1,500 compounds, 77% hits
An asterisk follows results filed as active; u = inconclusive; x = not tested or not shown; [ ] = another dose, or the depositor's remark. A selection: hits, their analogues and other compounds. The true share with any hit is near 2.4%. The call rests on the fitted dose curve; in most records, active means well fitted curve in the direction sought with a large enough effect; inconclusive means small, poorly fitted or top-dose-only effect, or another doubt; inactive means no such curve, though single readings can be large; an effect the other way counts as inactive or inconclusive. Potency means the concentration at half of the fitted maximal effect.

SMILES | POLK inh | TDP1 block | FEN1 inhibitor | Pol beta inh | POLH inh | POLI inh | PGK validate | others
CSc1nc(-c2ccccc2)c(C#N)c(=O)[nH]1 | -1% | -3% | -1% | 10% | -20% | -22% | x
O=C(O)CCCNC(=O)/C=C/c1ccco1 | 50µM* | u | u | 2.8µM* | 4µM* | u | u
COc1ccc(/C=C/c2ccccn2)cc1 | -3% | x | -1% | x | x | 11% | x
c1ccc2c(c1)ccn2-n1ccc2ccccc21 | -17% | x | -9% | x | x | 20% | x
CC1CCC2C(=O)OC(Cc3ccccc3)CN2C1c1ccc(Br)cc1 (stereo not given) | x | 5%[21 µM] | x | x | x | x | x
O=C1Nc2cc3c(cc2C1=O)sc1ccccc13 | u | x | u | 40µM* | 45µM* | 32µM* | x | Pol iota confirm=u
CC(OC(=O)c1ccccc1OCCOc1ccccc1)C(=O)Nc1ccc(Br)cc1 (stereo not given) | -8% | x | -22% | x | x | 7% | x
COc1ccc(NC(=O)c2c(-c3ccccc3)c(-c3ccccc3)nn(C)c2=O)c(OC)c1 | 2% | 5% | 14% | 2% | -2% | 8% | x
Cc1ccc(C(=O)O/N=C(\N)c2ccccn2)c(Cl)c1 | -6% | x | 19% | 17% | 0% | 6% | 18µM*
Cc1[nH]cnc1C(=O)N/N=C/c1c(Cl)cccc1Cl | 4% | x | -12% | 5% | -7% | 16% | 12µM*
Cc1cc(C)cc(NC(=O)CSc2ncc(S(=O)(=O)c3ccccc3)c(=O)[nH]2)c1 | x | 0% | x | 6% | x | x | x
O=CC(O)C1OC(=O)C(O)C1O (stereo not given) | 50µM* | x | -8% | x | 7.9µM* | 45µM* | 3.3µM*
Cc1cc(C)c(S(=O)(=O)NCC(c2ccco2)S(=O)(=O)c2cccs2)c(C)c1 (stereo not given) | -8%[60.1 µM] | 5% | -18% | 3% | -22% | 17% | x
CN(C)c1ccc(-c2cc[nH]c(=O)c2N)cc1 | x | 9% | x | x | x | x | x | Pol iota confirm=u
Cc1ccc(NC(=O)CN2C(=O)S/C(=C/c3ccc(-c4cc(C(=O)O)ccc4C)o3)C2=O)cc1C | 79µM* | x | 35µM* | 7.1µM* | 20µM* | 22µM* | 7.3µM*
COc1cccc(-n2c(-c3cccc(F)c3)nc3c(cnn3-c3ccc(C)cc3)c2=O)c1 | -8% | 5% | -19% | 15% | -14% | 13% | x
COc1cc(OC)c(NC(=O)Nc2cc(C)on2)cc1Cl | -16%[60.1 µM] | 5% | x | x | x | x | x
Cc1ccnc(N2C(=O)c3ccccc3C2O)c1 (stereo not given) | -1% | -3% | 1% | 43% | 0% | -20% | 10µM*
CCN1/C(=C/C(C)=C/c2sc3ccccc3[n+]2CC)Sc2ccccc21 | u | 8% | 7.1µM* | 35µM* | 40µM* | 32µM* | u
CCc1ccc(C(=O)c2cn(CC(=O)Nc3ccc4c(c3)OCO4)c3cc(OC)c(OC)cc3c2=O)cc1 | 5% | 6% | -1% | 6.3µM* | 79µM* | 52% | x | Pol iota confirm=42*
CCOc1ccc(-c2nc(SCC(=O)Nc3cc(F)ccc3F)n3[nH]c(=O)cc3n2)cc1 | 15% | x | -21% | 4.5µM* | -6% | 0% | 5.8µM*
CN(C)C(=O)COc1ccccc1C(=O)OCC(=O)Nc1ccc(Oc2ccc(Br)cc2)cc1 | -13% | x | -17% | x | x | 11% | x
Cc1cccc(NC(=O)CCc2nc3sc4c(c3c(=O)[nH]2)CCCC4)c1 | 0% | x | 0% | x | u | 17% | x
O=C(O)c1ccc(-c2cccc([N+](=O)[O-])c2)o1 | 5% | x | -11% | -15% | -12% | 2% | x
CN(C)c1ccc(C(=O)Nc2sc(Nc3ccccc3)nc2C(N)=O)cc1 | -3%[60.1 µM] | -3% | 11% | u | u | 79µM* | x | Pol iota confirm=u
SMILES | POLK inh | TDP1 block | FEN1 inhibitor | Pol beta inh | POLH inh | POLI inh | PGK validate | others
c1ccc2c(Nc3nc(-c4ccncc4)nc4ccccc34)cccc2c1 | 0% | x | 3% | 27% | -11% | 12% | x
COc1ccc(NC(=O)c2cc3c(=O)n(C)c4ccccc4c3s2)cc1OC | -17% | 0% | 1% | u | u | 28% | x | Pol iota confirm=30*
O=C(O)c1ccc(N/N=C/c2ccc3c(c2)OCO3)cc1 | -8% | 4% | 8% | 21% | -12% | 23% | 10µM*
Cc1nc2sc(-c3ccccc3)cc2c(=O)n1N | -14% | 5% | 7% | 11% | 0% | -10% | 16µM*
Cc1ccsc1C(=O)N/N=C/c1ccc2c(c1)OCO2 | -7% | 5% | -1% | -12% | -10% | -7% | 18µM*
CCCCC[C@H](O)/C=C/[C@@H]1[C@@H](C/C=C\CCCC(=O)OC)[C@@H](O)C[C@H]1O | -10% | 50µM* | u | 24% | u | 1.3µM* | 4%
Cc1ccc(C(=O)Nc2ccccc2C(=O)OCc2cc(=O)n3nc(C(C)C)sc3n2)cc1 | 1%[60.1 µM] | 6% | 11% | 10% | -21% | 18% | x
